{
  "source": "PubChem BioAssay AID743356",
  "about": "(Broad Institute, 2014)",
  "note": "The source made the active and inactive calls.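 How the source made its calls: active means compounds that cut cell viability with a fitted half-maximal dose no more than twice the top valid dose; inconclusive means flat curve inhibiting 30 to 70%, or a poor fit; inactive means the rest, including any rise in viability.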",
  "data": [
    {"assay": "A549 cell cytotoxicity, dose response, cytotoxicity control, luminescence, dry powder, set 10 (AID 743356)", "conditions": "CellTiter-Glo ATP luminescence, 72 h; at 26 µM unless noted", "values": [
      {"smiles": "CN1c2ccc(-c3cccc(F)c3)cc2[C@@H]2[C@@H](CCN2C(=O)c2ccc3c(c2)OCO3)[C@H]1CO", "max inhibition of viability %, stronger effect = higher value": "-9.13% (inactive)"},
      {"smiles": "CNC(=O)c1ccc(N2CCN(C(=O)c3ccc4c(c3)OCO4)CC2)cc1", "max inhibition of viability %, stronger effect = higher value": "-22.9% [at 0.0015 µM] (inactive)"},
      {"smiles": "COC(=O)CCCCCCC(=O)N1CC[C@@H]2[C@@H](CO)N(C)c3ccc(-c4cccc(F)c4)cc3[C@@H]21", "max inhibition of viability %, stronger effect = higher value": "8.86% [at 6 µM] (inactive)"},
      {"smiles": "COc1ccc(NC(=O)N2CC[C@@H]3[C@@H](CO)N(C)c4ccc(-c5ccc(F)cc5)cc4[C@@H]32)cc1", "max inhibition of viability %, stronger effect = higher value": "-9.64% (inactive)"},
      {"smiles": "CN1c2ccc(-c3cccc(F)c3)cc2[C@H]2[C@H](CCN2C(=O)Nc2ccccc2F)[C@H]1CO", "max inhibition of viability %, stronger effect = higher value": "-15.8% [at 23.5 µM] (inactive)"},
      {"smiles": "CC(=O)c1ccc(N2CCN(C(=O)c3ccccc3Cl)CC2)cc1", "max inhibition of viability %, stronger effect = higher value": "15.7% [at 0.195 µM] (inactive)"},
      {"smiles": "CN1c2ccc(-c3ccc(F)cc3)cc2[C@H]2[C@H](CCN2C(=O)Nc2cc(F)ccc2F)[C@H]1CO", "max inhibition of viability %, stronger effect = higher value": "-3.91% [at 23.5 µM] (inactive)"},
      {"smiles": "COc1ccccc1NC(=O)N1CC[C@@H]2[C@@H](CO)N(C)c3ccc(-c4ccc(F)cc4)cc3[C@@H]21", "max inhibition of viability %, stronger effect = higher value": "13.3% [at 0.0015 µM] (inactive)"},
      {"smiles": "CN(C)C(=O)c1ccc(N2CCN(C(=O)c3ccc4c(c3)OCO4)CC2)cc1", "max inhibition of viability %, stronger effect = higher value": "10.1% [at 0.1 µM] (inactive)"},
      {"smiles": "COc1ccccc1NC(=O)N1CC[C@@H]2[C@@H](CO)N(C)c3ccc(-c4cccc(F)c4)cc3[C@@H]21", "max inhibition of viability %, stronger effect = higher value": "-10.1% [at 23.5 µM] (inactive)"},
      {"smiles": "CC(=O)c1ccc(NCCNC(=O)c2ccc3c(c2)OCO3)cc1", "max inhibition of viability %, stronger effect = higher value": "9.33% [at 0.0007 µM] (inactive)"},
      {"smiles": "CNS(=O)(=O)c1ccc(N2CCN(C(=O)c3ccc4c(c3)OCO4)CC2)cc1", "max inhibition of viability %, stronger effect = higher value": "21.4% [at 0.003 µM] (inactive)"},
      {"smiles": "CC(=O)c1ccc(N2CC3(CN(C(=O)c4ccc5c(c4)OCO5)C3)C2)cc1", "max inhibition of viability %, stronger effect = higher value": "-11.2% [setting not given] (inactive)"},
      {"smiles": "CC(=O)c1ccc(N2CCN(C(=O)c3ccc4c(c3)OCO4)CC2)cc1", "max inhibition of viability %, stronger effect = higher value": "20.5% [at 0.8 µM] (inactive)"},
      {"smiles": "CC(=O)c1ccc(N2CCN(C(=O)c3ccc4c(c3)OCO4)[C@H](C)C2)cc1", "max inhibition of viability %, stronger effect = higher value": "9.13% [at 12 µM] (inactive)"},
      {"smiles": "COc1cccc(NC(=O)N2CC[C@@H]3[C@@H](CO)N(C)c4ccc(-c5cccc(F)c5)cc4[C@@H]32)c1", "max inhibition of viability %, stronger effect = higher value": "-9.56% (inactive)"},
      {"smiles": "CN1c2ccc(-c3ccc(F)cc3)cc2[C@H]2[C@H](CCN2C(=O)Nc2ccc(F)cc2)[C@H]1CO", "max inhibition of viability %, stronger effect = higher value": "18.3% [at 0.05 µM] (inactive)"},
      {"smiles": "COCC(=O)N1CC[C@@H]2[C@@H](CO)N(C)c3ccc(-c4cccc(F)c4)cc3[C@@H]21", "max inhibition of viability %, stronger effect = higher value": "-10.3% (inactive)"},
      {"smiles": "CC(=O)c1ccc(N2CCN(C(=O)c3ccccc3F)CC2)cc1", "max inhibition of viability %, stronger effect = higher value": "10.7% [at 0.012 µM] (inactive)"},
      {"smiles": "CN1c2ccc(-c3ccc(F)cc3)cc2[C@H]2[C@H](CCN2C(=O)Cc2cccnc2)[C@H]1CO", "max inhibition of viability %, stronger effect = higher value": "13.9% [at 0.0007 µM] (inactive)"},
      {"smiles": "CCC(=O)N1CC[C@@H]2[C@@H](CO)N(C)c3ccc(-c4ccc(F)cc4)cc3[C@@H]21", "max inhibition of viability %, stronger effect = higher value": "-5.87% [at 0.09 µM] (inactive)"},
      {"smiles": "CN1c2ccc(-c3cccc(F)c3)cc2[C@H]2[C@H](CCN2C(=O)Cc2cccnc2)[C@H]1CO", "max inhibition of viability %, stronger effect = higher value": "-2.44% (inactive)"},
      {"smiles": "CN1c2ccc(-c3cccc(F)c3)cc2[C@H]2[C@H](CCN2C(=O)Cc2ccccc2)[C@H]1CO", "max inhibition of viability %, stronger effect = higher value": "-6.91% [at 23.5 µM] (inactive)"},
      {"smiles": "CN1c2ccc(-c3cccc(F)c3)cc2[C@H]2[C@H](CCN2C(=O)c2ccc3c(c2)OCO3)[C@@H]1CO", "max inhibition of viability %, stronger effect = higher value": "-9.58% (inactive)"},
      {"smiles": "CN1c2ccc(-c3cccc(F)c3)cc2[C@@H]2[C@@H](CCN2C(=O)c2ccc3c(c2)OCO3)[C@@H]1CO", "max inhibition of viability %, stronger effect = higher value": "-3.11% (inactive)"},
      {"smiles": "COc1ccc(NC(=O)N2CC[C@@H]3[C@@H](CO)N(C)c4ccc(-c5cccc(F)c5)cc4[C@@H]32)cc1", "max inhibition of viability %, stronger effect = higher value": "-13.8% [at 0.0235 µM] (inactive)"},
      {"smiles": "COC(=O)c1ccc(N2CCN(C(=O)c3ccc4c(c3)OCO4)CC2)cc1", "max inhibition of viability %, stronger effect = higher value": "15.6% [at 0.1 µM] (inactive)"},
      {"smiles": "CC(C)NC(=O)N1CC[C@@H]2[C@@H](CO)N(C)c3ccc(-c4cccc(F)c4)cc3[C@@H]21", "max inhibition of viability %, stronger effect = higher value": "14.2% [setting not given] (inactive)"},
      {"smiles": "CN1c2ccc(-c3ccc(F)cc3)cc2[C@H]2[C@H](CCN2C(=O)Cc2ccccn2)[C@H]1CO", "max inhibition of viability %, stronger effect = higher value": "-16.3% (inactive)"},
      {"smiles": "CCCNC(=O)N1CC[C@@H]2[C@@H](CO)N(C)c3ccc(-c4ccc(F)cc4)cc3[C@@H]21", "max inhibition of viability %, stronger effect = higher value": "-28.2% [at 0.38 µM] (inactive)"},
      {"smiles": "COc1ccccc1C(=O)N1CCN(c2ccc(C(C)=O)cc2)CC1", "max inhibition of viability %, stronger effect = higher value": "13.9% [at 0.012 µM] (inactive)"},
      {"smiles": "CN1c2ccc(-c3cccc(F)c3)cc2[C@H]2[C@H](CCN2C(=O)CCCCCCC(=O)O)[C@H]1CO", "max inhibition of viability %, stronger effect = higher value": "-12.9% (inactive)"},
      {"smiles": "CCCCCCCC(=O)N1CC[C@@H]2[C@@H](CO)N(C)c3ccc(-c4cccc(F)c4)cc3[C@@H]21", "max inhibition of viability %, stronger effect = higher value": "20.6% [at 0.006 µM] (inactive)"},
      {"smiles": "CC(C)NC(=O)N1CC[C@@H]2[C@@H](CO)N(C)c3ccc(-c4ccc(F)cc4)cc3[C@@H]21", "max inhibition of viability %, stronger effect = higher value": "12.6% [at 0.05 µM] (inactive)"},
      {"smiles": "CN1c2ccc(-c3cccc(F)c3)cc2[C@H]2[C@H](CCN2C(=O)CCCCCCN)[C@H]1CO", "max inhibition of viability %, stronger effect = higher value": "15.1% [at 0.0004 µM] (inactive)"}
    ]}
  ]
}
